Inhibition data for 31 compounds are collected here from ChEMBL document CHEMBL4513146, “CO-ADD screening of Karazin Kharkiv National University (Ukraine) compounds”.

The subject of one assay is Klebsiella pneumoniae. The following applies: Concentration 32 ug.mL-1;; ASSAY_TEST Inhibition of Bacterial Growth; detection method Absorption (OD600); MEDIA CAMHB; plate type 384well; NBS; CORNING #3640; time 18 hr.
Another assay relates to Candida albicans. The following applies: Concentration 32 ug.mL-1; ASSAY_TEST Inhibition of Fungal Growth; detection method Absorption (OD530).
The test system of another assay is Cryptococcus neoformans. The conditions noted are these: Concentration 32 ug.mL-1; ASSAY_TEST Inhibition of Fungal Growth; detection method Resazurin; Absorption (OD600-OD570); plate type 384well; NBS; CORNING #3640. In general terms: Resazurin is reduced to fluorescent resorufin, in cell work by metabolically active cells.

Potency and affinity values are given separately.

On to `Cc1oc(-c2cccc(Cl)c2)nc1CSc1nc2ccccc2n2c(C)nnc12`, for which the Inhibition – broadly, the drop in the measured response relative to a control, in per cent – in the assay with Klebsiella pneumoniae is listed as 5.28%; with Candida albicans it was 6.15%; with Cryptococcus neoformans, -6.37%.

Turning to `Cc1ccc(-c2cc3c4nn(CC(=O)Nc5ccc(Cl)cc5)c(=O)n4ccn3n2)cc1C`, the Inhibition in the assay on Klebsiella pneumoniae was -7.29%; with Candida albicans, 11.19%; in the assay on Cryptococcus neoformans it was -17.93%.

On to `COc1ccc(-c2cc3c4nnc(SCC(=O)Nc5ccccc5C(F)(F)F)n4ccn3n2)cc1`, for which the Inhibition is given as 8.66% in the assay with Klebsiella pneumoniae, 3.79% in the assay with Candida albicans and -13.07% in the assay on Cryptococcus neoformans.

As to `C=Cc1ccc(CN(c2ccc(Cl)cc2)S(=O)(=O)c2cccn3c(C)nnc23)cc1`, the Inhibition is 7.52% in the assay with Klebsiella pneumoniae, 0.36% with Candida albicans and -8.75% with Cryptococcus neoformans.

For `COc1ccccc1-n1ccn2c(SCc3ccc(Cl)cc3)nnc2c1=O`, the Inhibition is listed as 8.98% with Klebsiella pneumoniae, 1.6% with Candida albicans and -13.63% in the assay with Cryptococcus neoformans.

For the compound `Cc1ccc(NC(=O)Cn2nc3c(Oc4cccc(C)c4C)nccn3c2=O)c(Br)c1`, the Inhibition in the assay on Klebsiella pneumoniae is on record as 10.09%; with Candida albicans, -2.33%; in the assay on Cryptococcus neoformans, -8.9%.

For the compound `COC(=O)c1ccc(CN(c2ccc(F)cc2)S(=O)(=O)c2cccn3c(C)nnc23)o1`, the Inhibition in the assay with Klebsiella pneumoniae is 11.43%; in the assay with Candida albicans it was 3.23%; with Cryptococcus neoformans, -7.89%.

Consider `COC(=O)c1cccc(NC(=O)Cn2nc3c(N4CCC(C)CC4)nccn3c2=O)c1`, for which the Inhibition in the assay on Klebsiella pneumoniae is listed as 5.33%; in the assay with Candida albicans, 2.15%; in the assay on Cryptococcus neoformans, -12.99%.

With `COc1ccc(N2CCN(C(=O)Cn3nc4c(Sc5cccc(C)c5)nccn4c3=O)CC2)cc1`, the results for the Inhibition with Klebsiella pneumoniae, in the assay on Candida albicans and with Cryptococcus neoformans were -3.27%, 1.08% and -17.29%, respectively.

`O=C(Cn1nc2ccc(Sc3ccccc3)nn2c1=O)Nc1ccc(F)c(Cl)c1`: the values for the Inhibition in the assay on Klebsiella pneumoniae, in the assay on Candida albicans and with Cryptococcus neoformans were 8.09%, 1.47% and -7.06%, respectively.

Take `COc1cc(NC(=O)Cn2nc3ccc(SC(C)C)nn3c2=O)cc(OC)c1`: the Inhibition is recorded as 4.22% in the assay with Klebsiella pneumoniae, 10.99% in the assay on Candida albicans and -7.98% in the assay with Cryptococcus neoformans.

On to `COc1cccc(CSc2nnc3c(=O)n(-c4ccc(Br)cc4)ccn23)c1`, for which the Inhibition in the assay with Klebsiella pneumoniae is on record as 8.64%; in the assay on Candida albicans, 19.07%; in the assay on Cryptococcus neoformans it was -13.83%.

Take `COc1ccc(-c2cc3c4nn(CC(=O)N5CCCc6ccccc65)c(=O)n4ccn3n2)cc1`: the Inhibition is 10.34% in the assay with Klebsiella pneumoniae, 3.82% in the assay on Candida albicans and -13.79% in the assay with Cryptococcus neoformans.

In the case of `Cc1cccc(Oc2nc3ccccc3n3c(=O)n(CC(=O)Nc4ccc5c(c4)OCCO5)nc23)c1C`, the Inhibition in the assay with Klebsiella pneumoniae was 14.16%; with Candida albicans, -0.7%; in the assay with Cryptococcus neoformans, -31.77%.

With `CCOc1ccc(-n2ccn3c(SCC(N)=O)nnc3c2=O)cc1`, the Inhibition is 16.24% with Klebsiella pneumoniae, 1.43% in the assay with Candida albicans and -5.27% in the assay on Cryptococcus neoformans.

As to `Cc1ccccc1Nc1cc(C)n2c(=O)n(CCc3ccccc3)nc2n1`, the Inhibition in the assay with Klebsiella pneumoniae is given as 8.17%; in the assay on Candida albicans, 2.84%; in the assay on Cryptococcus neoformans, -4.15%.

For `Cc1cc2nn(CC(=O)Nc3cccc(C)c3C)c(=O)n2c(Nc2ccc(C)c(F)c2)n1`, the Inhibition in the assay with Klebsiella pneumoniae was 16.72%; with Candida albicans, 5.25%; in the assay on Cryptococcus neoformans it was -5.98%.

As to `O=C(CSc1nc2ccccc2n2c(-c3ccccc3)nnc12)Nc1ccc(Br)cc1`, the Inhibition in the assay on Klebsiella pneumoniae was 12.64%; in the assay with Candida albicans it was 10.16%; with Cryptococcus neoformans, -26.76%.

Turning to `COc1ccccc1NC(=O)Cn1nc2n(CCCOC(C)C)c(=O)c3ccccc3n2c1=O`, the Inhibition was 12.77% with Klebsiella pneumoniae, 2.2% with Candida albicans and -35.55% in the assay with Cryptococcus neoformans.

As to `Cc1[nH]c2ccccc2c1C(=O)CSc1nnc2c(=O)n(-c3ccc(F)c(F)c3)ccn12`, the values for the Inhibition in the assay on Klebsiella pneumoniae, in the assay on Candida albicans and in the assay with Cryptococcus neoformans were 14.26%, 1.72% and -11.39%, respectively.

For `CC(=O)c1ccc(N2CCN(C(=O)CCc3nnc4c5cc(-c6ccccc6)nn5ccn34)CC2)cc1`, the Inhibition in the assay on Klebsiella pneumoniae is 14.87%; in the assay with Candida albicans it was 3.08%; in the assay with Cryptococcus neoformans, -8.28%.

Take `COc1cccc(NC(=O)Cn2nc3c(Oc4cccc(OC)c4)nccn3c2=O)c1`: the Inhibition is listed as 3.74% in the assay with Klebsiella pneumoniae, 3.44% in the assay with Candida albicans and -0.95% in the assay on Cryptococcus neoformans.

In the case of `CCCn1c(=O)c2sccc2n2c(=O)n(CC(=O)c3ccccc3)nc12`, the Inhibition in the assay with Klebsiella pneumoniae is recorded as 3.65%; with Candida albicans it was 4.43%; in the assay with Cryptococcus neoformans, -9.13%.

Regarding `CCOc1ccc(-n2ccn3c(SCC(=O)NCc4cccc(OC)c4OC)nnc3c2=O)cc1`, the Inhibition with Klebsiella pneumoniae was 14.82%; with Candida albicans it was 1.5%; in the assay with Cryptococcus neoformans it was -8.08%.

On to `Cc1cc(C)cc(N(Cc2ccccc2)S(=O)(=O)c2cccn3c(C)nnc23)c1`, for which the Inhibition in the assay with Klebsiella pneumoniae is -0.64%; with Candida albicans, 2%; in the assay with Cryptococcus neoformans it was -6.56%.

Take `CC(C)Sc1ccc2nn(CC(=O)Nc3ccccc3F)c(=O)n2n1`: the Inhibition in the assay with Klebsiella pneumoniae is 9.69%; in the assay with Candida albicans, 2.46%; in the assay on Cryptococcus neoformans, -3.85%.

Take `COc1ccc(Cl)cc1NC(=O)CSc1nnc2c(=O)n(-c3ccccc3)ccn12`: the values for the Inhibition with Klebsiella pneumoniae, with Candida albicans and in the assay with Cryptococcus neoformans were 11.41%, 3.46% and -20.14%, respectively.

With `O=C(Cn1nc2c(N3CCOCC3)nccn2c1=O)Nc1cccc(C(F)(F)F)c1`, the Inhibition with Klebsiella pneumoniae was 0.9%; in the assay on Candida albicans it was 5.11%; in the assay with Cryptococcus neoformans, -4.42%.

On to `O=c1n(Cc2nc(-c3ccc(OC(F)(F)F)cc3)no2)nc2ccc(-c3ccccc3)nn12`, for which the Inhibition was 8.49% in the assay with Klebsiella pneumoniae, 3.85% in the assay with Candida albicans and -17.12% in the assay with Cryptococcus neoformans.

On to `Cc1cccc(Cn2nc3n(CCc4ccccc4)c(=O)c4sccc4n3c2=O)c1`, for which the Inhibition in the assay with Klebsiella pneumoniae was 3.95%; in the assay with Candida albicans, -1.37%; with Cryptococcus neoformans it was -11.78%.

`CCCCOc1ccc(-c2cc3c4nnc(SCC(=O)Nc5ccc(C)c(C)c5)n4ccn3n2)cc1`: the Inhibition in the assay with Klebsiella pneumoniae is 4.46%; with Candida albicans it was -1.19%; with Cryptococcus neoformans it was -6.11%.
